Experimental data from PubChem BioAssay (NCI).
The panel holds about 83,000 compounds, 20% with a hit somewhere; the sample as a whole holds those more often.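 Compound tested at a single concentration for 48 hours in 96-well plates; a percent growth value below 10 was scored as active.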 Unmarked numbers belong to inactive results. The source made the active and inactive calls.

Tested on: MDA-MB-468 breast
Assay: NCI-60 one-dose screen, 48 h (100 = growth as untreated, 0 = no growth, -100 = all killed)
Conditions: 10 µM unless noted

Row | SMILES | growth
1 | COc1cc(C2c3cc4c(cc3C(O)C(CO)C2CO)OCO4)cc(OC)c1OC (stereo not drawn) | -17.7% (active)
2 | COc1cc2nc(NC3CCCC3)nc(NC3CCN(C(C)C)CC3)c2cc1OC | 45.4%
3 | O=C(N/N=C/c1c(Cl)cccc1Cl)c1ccccc1Nc1ccnc(C(F)(F)F)c1 | 53.5%
